High-throughput results from PubChem.
TWEAK-Fn14 inh: inhibitors of TWEAK-Fn14 signaling, primary screen, luciferase reporter cells, uHTS; hit rate 2% among 360,000; TWEAK-stimulated Fn14 reporter cells, luciferase luminescence, 8 h; AID 1159606, 2016; inhibition, % at 10 µM; in the data active = inhibition above about 50%
TROY NFkB inh: inhibitors of TROY-driven NF-kB signaling, primary screen, Q293 LMP1-TROYcd cells, NF-kB luciferase, uHTS | hit rate 0.98% among 360,000 | inhibition, % at 10 µM | Q293 LMP1-TROYcd NF-kB luciferase reporter, 4 h;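 active = compounds whose plate-normalised and pattern-corrected inhibition of the luciferase reporter signal at the single screening dose is 50% or more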
LGR2 antag: inhibitors of bursicon-induced LGR2 CRE-luciferase signal, primary screen, cell-based, HEK293, CRE-luciferase reporter, bursicon stimulation | Drosophila bursicon receptor LGR2 (rickets) | bursicon-stimulated, 4 h | inhibition, % at 9.99 µM | hit rate 0.35% among 380,000 | AID 720647, 2013;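 active = drop in luminescence signal, shown as inhibition above about 50% in the replicate tests, limit read from the data, passing the limit was not always enough; inconclusive = probably only some replicates passing the limit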;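 note: agonist challenge used bursicon conditioned medium at about half maximal strength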
EWS-Fli inh: EWS/Fli-driven NR0B1 reporter inhibitors, primary screen, A673 cells, NR0B1 luciferase, luminescence, MLPCN library | hit rate 0.67% among 350,000 | viability-normalised | inhibition, % at 12.6 µM;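 active = mean inhibition of at least 50% after viability correction, with every replicate also passing that limit; inconclusive = mean reaches 50% but only one of two replicates passes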;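 note: firefly luciferase signal divided by Alamar Blue viability fluorescence both relative to DMSO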
PAX8 inh HTS: inhibitors of PAX8-driven TPO luciferase reporter, primary screen, RMG-I cells, single concentration | SteadyGlo, 24 h | inhibition, % at 12.6 µM | hit rate 1.2% among 360,000;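 active = mean replicate inhibition at least 60% with every replicate also reaching 60%; inconclusive = only one of the two criteria is met; inactive = mean below 60% and not all replicates reaching 60%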;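 note: luciferase light reporting Pax8 driven TPO promoter activity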
Each line names hits and unclear results; the compound was inactive in the other large screens; ! = not active in a repeat. An excerpt weighted towards active compounds, which were near 2.8% of everything screened.

O=C(CSc1c(Cl)cccc1Cl)N1CCC(c2nc3ccccc3s2)CC1	TROY NFkB inh 51 (no result: LGR2 antag, EWS-Fli inh, PAX8 inh HTS)
Cc1occc1C(=O)Nc1nnc(C(F)(F)F)s1	none (no result: EWS-Fli inh, PAX8 inh HTS)
C/C=C/c1ccc2c(c1)O[C@H](CN(C)C(=O)NC1CCCC1)[C@@H](C)CN([C@@H](C)CO)S2(=O)=O	none (no result: TWEAK-Fn14 inh, TROY NFkB inh)
COCCn1nnnc1C(c1ccc(OC)cc1OC)N1CCN(c2ccccc2F)CC1 (stereo not given)	none (no result: LGR2 antag, EWS-Fli inh, PAX8 inh HTS)
O=C(Nc1cc(S(=O)(=O)N2CCOCC2)ccc1Cl)c1cc([N+](=O)[O-])ccc1Cl	TWEAK-Fn14 inh 77.5 (no result: LGR2 antag, EWS-Fli inh, PAX8 inh HTS)
C[C@@H]1CCCCO[C@H](CN(C)Cc2ccc(Cl)c(Cl)c2)[C@@H](C)CN([C@@H](C)CO)C(=O)c2cc(NS(=O)(=O)c3ccc(Cl)cc3)ccc2O1	PAX8 inh HTS 79.9 (no result: TWEAK-Fn14 inh, TROY NFkB inh)
Cc1ccc(S(=O)(=O)N2CCOCC2)cc1NC(=O)CN1CCN(c2ccc(O)cc2)CC1	TWEAK-Fn14 inh 78.4
CCCNC(=O)c1ccccc1C(=O)NCCC	TWEAK-Fn14 inh 89 (no result: EWS-Fli inh, PAX8 inh HTS)
CN1C(=O)C(=O)/C(=C(/O)c2ccc(Br)cc2)C1c1ccc(Cl)cc1 (stereo not given)	TWEAK-Fn14 inh 94.8
C=C(C(=O)c1ccccc1)C(NC(C)(C)C)c1ccccc1 (stereo not given)	TWEAK-Fn14 inh 96.4, LGR2 antag 101.1, PAX8 inh HTS 81.0
O=c1c2ccccc2nc(/C=C/c2ccc(Br)cc2)n1CCO	none
Cc1noc(C)c1NC(=O)Nc1ccc2c(c1)C(=O)N([C@@H](C)CO)C[C@H](C)[C@H](CN(C)S(=O)(=O)c1ccccc1)O2	none (no result: TWEAK-Fn14 inh, TROY NFkB inh, PAX8 inh HTS)
C[C@@H]1CN([C@H](C)CO)C(=O)c2cc(NC(=O)c3ccccc3)ccc2O[C@@H](C)CCCCO[C@@H]1CN(C)Cc1ccc(C(F)(F)F)cc1	PAX8 inh HTS 91 (no result: TWEAK-Fn14 inh, TROY NFkB inh)
COc1ccc2nc(NC(=O)C3CCN(S(=O)(=O)c4cccc5nsnc45)CC3)sc2c1	TWEAK-Fn14 inh 97, TROY NFkB inh 61, PAX8 inh HTS 63 (no result: LGR2 antag, EWS-Fli inh)
C[C@H](CO)N1C[C@H](C)[C@@H](CN(C)Cc2ccccc2C(F)(F)F)OCc2ccccc2-c2c(n(C)c3ccccc23)C1=O	PAX8 inh HTS inconclusive (no result: TWEAK-Fn14 inh, TROY NFkB inh)
C[C@@H]1CN([C@H](C)CO)C(=O)c2cc(NC(=O)c3ccccc3)ccc2O[C@@H](C)CCCCO[C@H]1CN(C)Cc1ccc(C(F)(F)F)cc1	PAX8 inh HTS 99 (no result: TWEAK-Fn14 inh, TROY NFkB inh)
CC1Cc2cc(S(=O)(=O)N3CCC(C(=O)N(C)Cc4ccco4)CC3)ccc2N1C(=O)C1CCC1 (stereo not given)	PAX8 inh HTS 61.0 (no result: EWS-Fli inh)
C=CCn1c(C)cc(-c2csc(NC(=O)C3CCN(c4ncnc5sc(C)c(C)c45)CC3)n2)c1C	none
COc1ccc(NC(=O)Nc2cccc3c2O[C@H](CN(C)C(=O)Nc2ccccc2)[C@H](C)CN([C@H](C)CO)C3=O)cc1	none (no result: TWEAK-Fn14 inh, TROY NFkB inh, PAX8 inh HTS)
Clc1ccc(-n2nnnc2-c2cnc(-c3ccncc3)nc2-c2cccs2)cc1	none (no result: LGR2 antag, EWS-Fli inh, PAX8 inh HTS)
Cn1c(SCC(=O)N2CCOCC2)nnc1-c1ccncc1	none
CCCCCCCCCCCCCCCC[n+]1cccc(C(=O)N(CC)CC)c1	TROY NFkB inh 57.0!, PAX8 inh HTS 64.1
CCN(CC)S(=O)(=O)c1ccc(-c2cn3cc(Cl)ccc3n2)cc1	none
COc1cccc2cc(C(=O)C3=C(O)C(=O)N(CCN(C)C)C3c3ccc(Cl)cc3)oc12 (stereo not given)	TWEAK-Fn14 inh 60
Cc1noc(C)c1NC(=O)N(C)C[C@@H]1Oc2c(NC(=O)c3ccc(-c4nccs4)cc3)cccc2C(=O)N([C@@H](C)CO)C[C@H]1C	none (no result: TWEAK-Fn14 inh, TROY NFkB inh, PAX8 inh HTS)
COc1ccccc1N1CCN(C(=S)Nc2ccc(F)cc2)CC1	TROY NFkB inh 53
Oc1ccc(CCNc2ncnc3ccc(Cl)cc23)cc1	TWEAK-Fn14 inh 93.7, TROY NFkB inh 55.6
O=C([C@@H]1[C@@H](CO)[C@@H]2Cn3c(cccc3=O)[C@@H]2N1CC1CC1)N1CCc2ccccc2C1	none (no result: TWEAK-Fn14 inh, TROY NFkB inh, PAX8 inh HTS)
O=C(Nc1ccc(N2CCCC2)c(Cl)c1)c1cccnc1	TWEAK-Fn14 inh 83 (no result: TROY NFkB inh, LGR2 antag, EWS-Fli inh, PAX8 inh HTS)
Cc1cccc(C)c1NC(=O)CSC(=O)c1sc2ccccc2c1Cl	TROY NFkB inh 59
CCOc1ccc2ccccc2c1/C=N\NC(=O)OC	PAX8 inh HTS 141
O=C(COc1ccccc1)NNc1nc2ccccc2s1	TWEAK-Fn14 inh 70.0, TROY NFkB inh 85.4
Cc1noc(C)c1NC(=O)Nc1ccc2c(c1)C(=O)N([C@H](C)CO)C[C@H](C)[C@H](CN(C)S(=O)(=O)c1c(C)noc1C)OCCCC[C@@H](C)O2	none (no result: TWEAK-Fn14 inh, TROY NFkB inh)
O=C(c1cnc(N2CCN(c3ccccn3)CC2)c2ccccc12)N1CCN(c2cccc(Cl)c2)CC1	TWEAK-Fn14 inh 91.4
Cc1nonc1NC(=O)CSc1nc(C23CC4CC(CC(C4)C2)C3)nc2ccccc12	TWEAK-Fn14 inh 66
CC(NC(=O)C12CC3CC(CC(C3)C1)C2)C(=O)NN=Cc1ccc([N+](=O)[O-])o1 (stereo not given)	none
Cn1c(CCN2CCN(c3ccccn3)CC2)nc2cc(NS(=O)(=O)c3ccccc3)ccc21	PAX8 inh HTS 72 (no result: EWS-Fli inh)
COC(=O)c1cccc(NC(=O)c2ccc3c(c2)C(=O)N(C(C)(C)C)C3=O)c1	none
CC(=O)c1ccc(NC(=O)c2cnn3ccccc23)cc1	TWEAK-Fn14 inh 71, LGR2 antag inconclusive, EWS-Fli inh 69
Nc1nc(-c2ccccc2)c(-c2ccccc2)s1	none (no result: LGR2 antag, EWS-Fli inh, PAX8 inh HTS)
CCc1nc(NCCc2ccccn2)c2nnn(Cc3ccccc3F)c2n1	none (no result: LGR2 antag, EWS-Fli inh, PAX8 inh HTS)
CO[C@H]1CN(C)C(=O)c2ccc(NC(=O)C3CCCC3)cc2OC[C@@H](C)N(CCC(F)(F)F)C[C@@H]1C	none (no result: TWEAK-Fn14 inh, TROY NFkB inh, PAX8 inh HTS)
CCc1nc(Nc2ccc3c(c2)OCCO3)c2oc3ccccc3c2n1	TWEAK-Fn14 inh 79 (no result: LGR2 antag, EWS-Fli inh)
